Several values for one entry are separate records, joined by “and”; a condition that tells them apart may be missing. Equal values may be shown once. Records with an inconclusive call do not appear. The source holds several records for some structures; these can differ, active in one and inactive in another. Activity calls are given as the source filed them. How the source made its calls: active means hit-call score of the fitted dose curve at least 0.9, where 1 is the maximum; inconclusive means response in the unintended direction; inactive means score below 0.9.
Assays:
[1] = ATG_XTT_Cytotoxicity: Cytotoxicity Assessment in the Attagene TRANS-FACTORIAL HepG2 Assay (AID 2283584);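 on AC50: XTT signal for cell number as viability in transfected HepG2 cells; cells exposed to compound for 24 h before reading; active means loss of viability signal versus DMSO baseline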
Method in brief: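 HepG2 cells transiently transfected with GAL4-UAS multiple reporter units, dosed 24 h; cytotoxicity read by XTT as loss of signal versus DMSO baseline.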

[2] = TOX21_p53_BLA_p2_viability: Viability Assessment in the Tox21 HCT-116 p53 Agonism Beta-lactamase Assay, Phase 2 (AID 2283591);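 further: actives lower the ATP signal meaning cytotoxicity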
Method in brief: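 HCT-116 p53-bla cells (4000/well) rested 5 h at 37C, then received compounds in DMSO (217-fold dilution) for 16 h at 37C, 5% CO2. After the CCF4 read, CellTiter-Glo was added; ATP luminescence was read after 30 min at room temperature.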

[3] = TOX21_p53_BLA_p3_viability: Viability Assessment in the Tox21 HCT-116 p53 Agonism Beta-lactamase Assay, Phase 3 (AID 2283593);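 further: cells exposed to compound for 16 h before reading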
Method in brief: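 HCT-116 cells (4000/well) rested 5 h at 37C, then got DMSO compounds by pin tool (217-fold dilution) for 16 h at 37C, 5% CO2. After the bla read, CellTiter-Glo was added and luminescence read at 30 min, room temperature.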

[4] = target: Cellular tumor antigen p53 (Homo sapiens) (UniProt P04637); assay: TOX21_p53_BLA_p3_ratio: Tox21 HCT-116 p53 Agonism Beta-lactamase Assay, Ratio, Phase 3 (AID 2283596)
Sequence of Cellular tumor antigen p53 (Homo sapiens) (P04637 whole entry, looked up): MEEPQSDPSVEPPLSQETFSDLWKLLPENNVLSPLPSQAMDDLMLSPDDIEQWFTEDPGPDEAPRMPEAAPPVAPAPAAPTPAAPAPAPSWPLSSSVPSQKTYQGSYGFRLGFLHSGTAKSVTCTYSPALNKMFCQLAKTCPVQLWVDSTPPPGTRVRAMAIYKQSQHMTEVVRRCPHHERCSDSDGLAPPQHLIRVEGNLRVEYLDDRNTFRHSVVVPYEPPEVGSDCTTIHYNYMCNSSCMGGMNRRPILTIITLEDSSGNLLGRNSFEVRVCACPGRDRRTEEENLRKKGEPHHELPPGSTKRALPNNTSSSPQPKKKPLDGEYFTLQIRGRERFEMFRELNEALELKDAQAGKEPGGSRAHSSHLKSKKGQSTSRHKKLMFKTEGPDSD
Method in brief: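 Cells were seeded at 4000/well, rested 5 h at 37C, then dosed with DMSO compound solutions (217-fold dilution) for 16 h. CCF4-AM substrate was loaded for 2 h at room temperature, and the 460/530 nm emission ratio was fitted for gain of signal versus DMSO.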

[5] = TOX21_p53_BLA_p4_viability: Viability Assessment in the Tox21 HCT-116 p53 Agonism Beta-lactamase Assay, Phase 4 (AID 2283597);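 further: hits lower the luminescence signal meaning cytotoxicity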
Method in brief: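 4000 HCT116 cells per well; 5 h attachment; compounds from DMSO, 217-fold dilution; 16 h at 37C. Then CCF4-AM, 2 h RT, followed by CellTiter-Glo, 30 min RT, luminescence. Decrease = cytotoxicity.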

[6] = target: Cellular tumor antigen p53 (Homo sapiens) (UniProt P04637); assay: TOX21_p53_BLA_p5_ratio: Tox21 HCT-116 p53 Agonism Beta-lactamase Assay, Ratio, Phase 5 (AID 2283599)
Method in brief: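 HCT-116 cells carrying a p53-inducible beta-lactamase reporter were seeded at 4000 cells/well and dosed after 5 h with compound in DMSO (217-fold dilution). After 16 h at 37C, CCF4-AM substrate was added for 2 h, and the 460/530 nm emission ratio was scored as gain-of-signal versus DMSO.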

[7] = TOX21_p53_BLA_p5_viability: Viability Assessment in the Tox21 HCT-116 p53 Agonism Beta-lactamase Assay, Phase 5 (AID 2283600)
Method in brief: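 Decreased CellTiter-Glo luminescence denotes lost viability. Exposure: 16 h at 37C, 5% CO2, with compounds from DMSO stocks diluted 217-fold in wells of 4000 cells.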

[8] = target: Cellular tumor antigen p53 (Homo sapiens) (UniProt P04637); assay: TOX21_p53_BLA_p4_ratio: Tox21 HCT-116 p53 Agonism Beta-lactamase Assay, Ratio, Phase 4 (AID 2283601)
Method in brief: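 HCT116 cells carrying an inducible beta-lactamase reporter were plated at 4000 cells/well, rested 5 h, then exposed to compounds in DMSO (217-fold dilution) for 16 h at 37C. CCF4-AM substrate was loaded 2 h at room temperature; 460/530 nm emission ratio scored gain-of-signal versus DMSO.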

[9] = target: Cellular tumor antigen p53 (Homo sapiens) (UniProt P04637); assay: TOX21_p53_BLA_p2_ratio: Tox21 HCT-116 p53 Agonism Beta-lactamase Assay, Ratio, Phase 2 (AID 2283592)
Method in brief: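 First, HCT116 reporter cells settle for 5 h at 37C. Next, DMSO compound solutions are pinned in (217-fold dilution) and left 16 h. Finally, CCF4-AM substrate is loaded 2 h at room temperature and the 460/530 nm ratio read.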

Measured: AC50

C=CC(=O)[O][Sn]([CH2]CCC)([CH2]CCC)[CH2]CCC
active: [1] 1.09 µM | [2] 1.86 µM | [3] 1.64 µM | [4] 13.6 µM | [5] 1.56 µM | [6] 13.4 µM | [7] 1.82 µM | [8] 13.4 µM

CCCCN(CCCCO)N=O
inactive: [1] | [2] | [3] | [5] | [7]

O=C1c2ccccc2C(=O)C1C(=O)C(c1ccccc1)c1ccc(Cl)cc1 (stereo unspecified)
active: [2] 29.4 µM | [3] 15.9 µM | [5] 37.3 µM
inactive: [1] | [4] | [6] | [7] | [8]

CCC(C)(C#N)N=NC(C)(C#N)CC (stereo unspecified)
inactive: [1] | [2] | [3] | [5] | [6]

CC1(C)[C@H](C(=O)O[C@H](C#N)c2cccc(Oc3ccccc3)c2)[C@@H]1/C=C(\Cl)C(F)(F)F
inactive: [1] | [2] | [9] | [6] | [8]

O=[N+]([O-])c1ccc(Nc2ccccc2)cc1
inactive: [1] | [5] | [7] | [8]
active: [2] 32.5 µM | [4] 42.4 µM and 90.9 µM | [5] 82.4 µM | [6] 52.5 µM and 84.9 µM | [7] 66.3 µM | [8] 43.1 µM

N#Cc1ccncc1
inactive: [1] | [2] | [9] | [4] | [6] | [7] | [8]

O=[N+]([O-])c1ccccc1O
inactive: [1] | [2] | [9] | [5] | [6] | [8]

CCN(CC)C(=O)C(Cl)=C(C)OP(=O)(OC)OC
inactive: [1] | [2] | [4] | [5] | [6] | [7] | [8]

Source: PubChem BioAssay (EPA / NIEHS)
